{
  "source": "the supplement of paper PMC11417369",
  "note": "± gives the standard deviation of the averaged measurements. Whole data set: some 25,000 sequences, median “ln(normalized median fluorescence intensity)” near 8.6, cut for the highest 2% near 10. The list comes from a sample in which the highest values are over-represented; it also holds similar and randomly drawn sequences.",
  "data": [
    {"system": "PfAP2-EXP AP2 domain (GST-tagged)", "experiment": "gcPBM binding intensity (ln(normalized median fluorescence intensity)); higher = stronger DNA binding", "summary_of_the_method": "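An Agilent 4 × 180k array carrying primer-extended double-stranded 36-bp intergenic genomic probes and negative controls received GST-tagged P. falciparum DNA-binding domains expressed in E. coli, about 25 μg on average, for 1 h. The binding buffer contained 1× PBS, 1% milk, 0.2 mg/ml BSA, 0.5% salmon testes DNA and 0.03% Triton X-100. Binding intensity is the top Masliner-normalised natural-log median intensity across replicate spots of either probe orientation, read after Alexa488 anti-GST antibody staining and a 488 nm scan.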", "values": [
      {"sequence": "CATACACCCAGACACACACACATATATATATATATA [CACACA_site634]", "gcPBM binding intensity (ln)": "10.1 ± 0.44"},
      {"sequence": "AACATATACACGAACACACACACATATATATATATA [CACACA_site502]", "gcPBM binding intensity (ln)": "10.1 ± 0.38"},
      {"sequence": "ACTAATTACTATAAAACACACATATATTTATTTATA [CACACA_site7263]", "gcPBM binding intensity (ln)": "8.51 ± 0.34"},
      {"sequence": "AAAAAAAAAAAAAATTCACACACATATAAAAAATTA [CACACA_site8140]", "gcPBM binding intensity (ln)": "8.31 ± 0.47"},
      {"sequence": "AAAATTTATATAAGCACACAAATATATATTTATATC [CACACA_site3291]", "gcPBM binding intensity (ln)": "8.55 ± 0.47"},
      {"sequence": "TTATACACAAAAAAAAAAATATATATATATATATAT [XGTACX_negctrl_site5]", "gcPBM binding intensity (ln)": "10.2 ± 0.61"},
      {"sequence": "TGATATTATATATATACACACATGTATGTATTTATA [CACACA_site4874]", "gcPBM binding intensity (ln)": "8.32 ± 0.42"},
      {"sequence": "CACAGACACCCATACACACACATACCCATATATATA [CACACA_site5023]", "gcPBM binding intensity (ln)": "8.79 ± 0.32"},
      {"sequence": "ACAAAAATATTATATTGTACATTATTAGTTCATATT [XGTACX_site6750]", "gcPBM binding intensity (ln)": "8.5 ± 0.3"},
      {"sequence": "TTTTTAATTTTTTGTTGTACATATAATATATTATTA [XGTACX_site4903]", "gcPBM binding intensity (ln)": "8.6 ± 0.27"},
      {"sequence": "TATGTAATGTTTACAACACACAAATTATAAATACAA [CACACA_site1771]", "gcPBM binding intensity (ln)": "8.38 ± 0.4"},
      {"sequence": "TATATATATATATACACACACACAAAAAAAAAAAAA [CACACA_site1505]", "gcPBM binding intensity (ln)": "10.2 ± 0.21"},
      {"sequence": "ATTGTGTTAATAAAATGTACATTTTCTCTACTTTAA [XGTACX_site1199]", "gcPBM binding intensity (ln)": "8.8 ± 0.35"},
      {"sequence": "ATATATATATATATATGTACACATATACGCTTTTTC [XGTACX_site3838]", "gcPBM binding intensity (ln)": "10.3 ± 0.28"},
      {"sequence": "TTGTGTTCTTATTTTTACACCGAAAAATATTAAAAG [CACACA_negctrl_site535]", "gcPBM binding intensity (ln)": "8.55 ± 0.29"},
      {"sequence": "AGGTAGTTCTGTATCACACACATATAAATATAAATA [CACACA_site7110]", "gcPBM binding intensity (ln)": "8.48 ± 0.4"},
      {"sequence": "GTATAATATTCATATTCACACATTAAAATATATTTA [CACACA_site4879]", "gcPBM binding intensity (ln)": "8.49 ± 0.49"},
      {"sequence": "ATAAAAAAAGGACACACACACATATATATATATATA [CACACA_site5662]", "gcPBM binding intensity (ln)": "10.2 ± 0.42"},
      {"sequence": "CACCCACACCAACACACACACATATATAATATATAT [CACACA_site595]", "gcPBM binding intensity (ln)": "8.81 ± 0.39"},
      {"sequence": "AAAAACTTAATATTCACACATATATATATATATATA [CACACA_site5240]", "gcPBM binding intensity (ln)": "10.2 ± 0.45"},
      {"sequence": "TAAATAAAATACAAATGTACATAAATAATAAATATA [XGTACX_site1813]", "gcPBM binding intensity (ln)": "8.76 ± 0.41"},
      {"sequence": "TTAGGCAAGGCGGGGGGTACGTTTTTATATAATTAT [XGTACX_site8029]", "gcPBM binding intensity (ln)": "10.7 ± 0.18"},
      {"sequence": "TTAATTTACATGAACTGTACATAACATTTTTTTAAA [XGTACX_site4672]", "gcPBM binding intensity (ln)": "8.38 ± 0.38"},
      {"sequence": "AAAAATATATAAGAGAGTACATAAAATAAATTAATT [XGTACX_site1534]", "gcPBM binding intensity (ln)": "8.61 ± 0.41"},
      {"sequence": "TAATTATTTTCGGTACGTACTAATGTATATATAATT [XGTACX_site3895]", "gcPBM binding intensity (ln)": "8.67 ± 0.42"},
      {"sequence": "CATACACAGAAACACACACACATATATACATATATA [CACACA_site1094]", "gcPBM binding intensity (ln)": "8.59 ± 0.56"},
      {"sequence": "CAATTCAATATATATACACACACACTATTAATAATT [CACACA_site9256]", "gcPBM binding intensity (ln)": "8.52 ± 0.41"},
      {"sequence": "TCCACACAATTTATAACATGCAAAAAGGCAATAATA [TGCATGCA_site773]", "gcPBM binding intensity (ln)": "8.69 ± 0.42"},
      {"sequence": "TTACGATCATCAATATGTACATATATATATATATAT [XGTACX_site4301]", "gcPBM binding intensity (ln)": "10.2 ± 0.3"},
      {"sequence": "TATATATATAACAGAATGCACTTTATATGTTCATAT [GTGCAC_site9880]", "gcPBM binding intensity (ln)": "8.94 ± 0.14"},
      {"sequence": "AAATTAAATGTAAGCACACATAAATTATACTCATAT [CACACA_site5782]", "gcPBM binding intensity (ln)": "8.36 ± 0.33"},
      {"sequence": "GCCATAAAAATATATACACACATAAAAAAAAATTAT [CACACA_site1176]", "gcPBM binding intensity (ln)": "8.36 ± 0.53"},
      {"sequence": "AAGAAAAACTTATATATATATATATATATATATATA [TGCATGCA_negctrl_site466]", "gcPBM binding intensity (ln)": "10.3 ± 0.29"},
      {"sequence": "TTTGAAATGATATATAAACACACATATATATATATA [CACACA_site9170]", "gcPBM binding intensity (ln)": "10.3 ± 0.4"},
      {"sequence": "ACATAAATAAATTAATGTACATATATATTTGTATAT [XGTACX_site3160]", "gcPBM binding intensity (ln)": "8.36 ± 0.28"},
      {"sequence": "TTTTTTAAATGTATTAAAATTATATATATATATATA [GTGCAC_negctrl_site570]", "gcPBM binding intensity (ln)": "10.2 ± 0.25"},
      {"sequence": "AACTATAATTAAAGGATGCACTTGAAGGCATTTCAA [GTGCAC_site9689]", "gcPBM binding intensity (ln)": "8.34 ± 0.35"},
      {"sequence": "CCCTCTTCTCTCATATCACACATGTCATCCTTATCC [CACACA_site5078]", "gcPBM binding intensity (ln)": "9.15 ± 0.42"},
      {"sequence": "TGAAATGATATATAAACACACATATATATATATATA [CACACA_site3511]", "gcPBM binding intensity (ln)": "10 ± 0.36"},
      {"sequence": "ATATATATATATATATGTACATATGTTAATCTGCAT [XGTACX_site1068]", "gcPBM binding intensity (ln)": "10.2 ± 0.31"},
      {"sequence": "AAAAAAAAAAAAATCACACATATGTATTTATATATA [CACACA_site5790]", "gcPBM binding intensity (ln)": "8.21 ± 0.46"},
      {"sequence": "AATAAAATAAGAAGCACACAAATATTATATATAAAA [CACACA_site3980]", "gcPBM binding intensity (ln)": "8.78 ± 0.42"},
      {"sequence": "ACATACACATATACATGTACATATATATATATATAT [XGTACX_site5082]", "gcPBM binding intensity (ln)": "10.2 ± 0.2"},
      {"sequence": "ATATATATTATATATTGTACATATTATATTCATTAT [XGTACX_site1766]", "gcPBM binding intensity (ln)": "8.57 ± 0.3"},
      {"sequence": "TTATATTATACATACACACCCATATAATATGTTTTT [CACACA_site4636]", "gcPBM binding intensity (ln)": "8.73 ± 0.42"}
    ]}
  ]
}
